These binders were tested against AgAbp1 (assay: SPOT peptide array binding signal intensity (averaged, normalized) (arbitrary units (background-subtracted, floor 0; scale differs between SH3 domains)); higher = stronger binding of the SH3 domain to the peptide).
Method in brief: (§1)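 Detection of bound protein relied on anti-GST antibody, an HRP anti-mouse secondary and luminol, with imaging and quantification in Genespotter. The bound protein was GST-fused SH3 domains from four yeast species, incubated at 10 μg/ml overnight at 4°C in TBS-based blocking buffer on cellulose membranes carrying synthetic 15-mer peptides with cysteines replaced by serines. Binding signal is normalized, background-subtracted spot intensity averaged over replicates, in arbitrary units that differ between domains.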

Binder	SPOT peptide array binding signal intensity
MTKTPETSPPKRPMG	≤ 0
SSSSSPPPLPTRRDH	≤ 0

These binders were tested against AgBbc1 in the same assay as above.
Method in brief: as §1

Binder	SPOT peptide array binding signal intensity
MTKTPETSPPKRPMG	5.25
SSSSSPPPLPTRRDH	364

These binders were tested against AgBem1-D1 in the same assay as above.
Method in brief: as §1

Binder	SPOT peptide array binding signal intensity
MTKTPETSPPKRPMG	66.5
SSSSSPPPLPTRRDH	2

Each binder was assayed against AgBzz1-D1 in the same assay as above.
Method in brief: as §1

Binder	SPOT peptide array binding signal intensity
MTKTPETSPPKRPMG	22
SSSSSPPPLPTRRDH	26

These binders were tested against AgBzz1-D2 in the same assay as above.
Method in brief: as §1

Binder	SPOT peptide array binding signal intensity
MTKTPETSPPKRPMG	11.5
SSSSSPPPLPTRRDH	19.5

Each binder was assayed against AgCyk3 in the same assay as above.
Method in brief: as §1

Binder	SPOT peptide array binding signal intensity
MTKTPETSPPKRPMG	≤ 0
SSSSSPPPLPTRRDH	1.5

What follows are binders tested against AgFus1 in the same assay as above.
Method in brief: as §1

Binder	SPOT peptide array binding signal intensity
MTKTPETSPPKRPMG	≤ 0
SSSSSPPPLPTRRDH	15.5

What follows are binders tested against AgHof1 in the same assay as above.
Method in brief: as §1

Binder	SPOT peptide array binding signal intensity
MTKTPETSPPKRPMG	7.25
SSSSSPPPLPTRRDH	59

These binders were tested against AgHse1 in the same assay as above.
Method in brief: as §1

Binder	SPOT peptide array binding signal intensity
MTKTPETSPPKRPMG	≤ 0
SSSSSPPPLPTRRDH	18.5

These binders were tested against AgLsb1 in the same assay as above.
Method in brief: as §1

Binder	SPOT peptide array binding signal intensity
MTKTPETSPPKRPMG	1
SSSSSPPPLPTRRDH	180

These binders were tested against AgLsb4 in the same assay as above.
Method in brief: as §1

Binder	SPOT peptide array binding signal intensity
MTKTPETSPPKRPMG	2
SSSSSPPPLPTRRDH	6800

Each binder was assayed against AgMyo5 in the same assay as above.
Method in brief: as §1

Binder	SPOT peptide array binding signal intensity
MTKTPETSPPKRPMG	946
SSSSSPPPLPTRRDH	586

Each binder was assayed against AgNbp2 in the same assay as above.
Method in brief: as §1

Binder	SPOT peptide array binding signal intensity
MTKTPETSPPKRPMG	25
SSSSSPPPLPTRRDH	16

The binders below were run against AgRvs167 in the same assay as above.
Method in brief: as §1

Binder	SPOT peptide array binding signal intensity
MTKTPETSPPKRPMG	3.83
SSSSSPPPLPTRRDH	627

Each binder was assayed against AgSho1 in the same assay as above.
Method in brief: as §1

Binder	SPOT peptide array binding signal intensity
MTKTPETSPPKRPMG	≤ 0
SSSSSPPPLPTRRDH	19

These binders were tested against AgSla1-D1-D2 in the same assay as above.
Method in brief: as §1

Binder	SPOT peptide array binding signal intensity
MTKTPETSPPKRPMG	1
SSSSSPPPLPTRRDH	≤ 0

These binders were tested against AgSla1-D3 in the same assay as above.
Method in brief: as §1

Binder	SPOT peptide array binding signal intensity
MTKTPETSPPKRPMG	≤ 0
SSSSSPPPLPTRRDH	≤ 0

The binders below were run against CaAbp1-D1 in the same assay as above.
Method in brief: as §1

Binder	SPOT peptide array binding signal intensity
MTKTPETSPPKRPMG	36
SSSSSPPPLPTRRDH	7.5

The binders below were run against CaAbp1-D2 in the same assay as above.
Method in brief: as §1

Binder	SPOT peptide array binding signal intensity
MTKTPETSPPKRPMG	24
SSSSSPPPLPTRRDH	≤ 0

What follows are binders tested against CaBbc1 in the same assay as above.
Method in brief: as §1

Binder	SPOT peptide array binding signal intensity
MTKTPETSPPKRPMG	180
SSSSSPPPLPTRRDH	378

Each binder was assayed against CaBem1-D1 in the same assay as above.
Method in brief: as §1

Binder	SPOT peptide array binding signal intensity
MTKTPETSPPKRPMG	17
SSSSSPPPLPTRRDH	4

These binders were tested against CaBzz1-D1 in the same assay as above.
Method in brief: as §1

Binder	SPOT peptide array binding signal intensity
MTKTPETSPPKRPMG	30
SSSSSPPPLPTRRDH	139

Each binder was assayed against CaBzz1-D2 in the same assay as above.
Method in brief: as §1

Binder	SPOT peptide array binding signal intensity
MTKTPETSPPKRPMG	21
SSSSSPPPLPTRRDH	≤ 0

What follows are binders tested against CaCyk3 in the same assay as above.
Method in brief: as §1

Binder	SPOT peptide array binding signal intensity
MTKTPETSPPKRPMG	7.5
SSSSSPPPLPTRRDH	2

These binders were tested against CaFus1 in the same assay as above.
Method in brief: as §1

Binder	SPOT peptide array binding signal intensity
MTKTPETSPPKRPMG	55.5
SSSSSPPPLPTRRDH	26

The binders below were run against CaHof1 in the same assay as above.
Method in brief: as §1

Binder	SPOT peptide array binding signal intensity
MTKTPETSPPKRPMG	2
SSSSSPPPLPTRRDH	24.5

These binders were tested against CaHse1 in the same assay as above.
Method in brief: as §1

Binder	SPOT peptide array binding signal intensity
MTKTPETSPPKRPMG	1.25
SSSSSPPPLPTRRDH	114

These binders were tested against CaLsb1 in the same assay as above.
Method in brief: as §1

Binder	SPOT peptide array binding signal intensity
MTKTPETSPPKRPMG	0.5
SSSSSPPPLPTRRDH	19.5

These binders were tested against CaLsb4 in the same assay as above.
Method in brief: as §1

Binder	SPOT peptide array binding signal intensity
MTKTPETSPPKRPMG	77
SSSSSPPPLPTRRDH	8630

What follows are binders tested against CaMyo5 in the same assay as above.
Method in brief: as §1

Binder	SPOT peptide array binding signal intensity
MTKTPETSPPKRPMG	87.2
SSSSSPPPLPTRRDH	6.5

The binders below were run against CaNbp2 in the same assay as above.
Method in brief: as §1

Binder	SPOT peptide array binding signal intensity
SSSSSPPPLPTRRDH	24.5

The binders below were run against CaRvs167 in the same assay as above.
Method in brief: as §1

Binder	SPOT peptide array binding signal intensity
SSSSSPPPLPTRRDH	1510

What follows are binders tested against CaRvs167-3 in the same assay as above.
Method in brief: as §1

Binder	SPOT peptide array binding signal intensity
SSSSSPPPLPTRRDH	7.25

These binders were tested against CaSho1 in the same assay as above.
Method in brief: as §1

Binder	SPOT peptide array binding signal intensity
SSSSSPPPLPTRRDH	6.5

Each binder was assayed against CaSla1-D1-D2 in the same assay as above.
Method in brief: as §1

Binder	SPOT peptide array binding signal intensity
SSSSSPPPLPTRRDH	76

These binders were tested against CaSla1-D3 in the same assay as above.
Method in brief: as §1

Binder	SPOT peptide array binding signal intensity
SSSSSPPPLPTRRDH	3.25

These binders were tested against ScAbp1 in the same assay as above.
Method in brief: as §1

Binder	SPOT peptide array binding signal intensity
SSSSSPPPLPTRRDH	≤ 0

What follows are binders tested against ScBbc1 in the same assay as above.
Method in brief: as §1

Binder	SPOT peptide array binding signal intensity
SSSSSPPPLPTRRDH	4

What follows are binders tested against ScBem1-D1 in the same assay as above.
Method in brief: as §1

Binder	SPOT peptide array binding signal intensity
SSSSSPPPLPTRRDH	≤ 0

Each binder was assayed against ScBzz1-D1 in the same assay as above.
Method in brief: as §1

Binder	SPOT peptide array binding signal intensity
SSSSSPPPLPTRRDH	≤ 0

Each binder was assayed against ScBzz1-D2 in the same assay as above.
Method in brief: as §1

Binder	SPOT peptide array binding signal intensity
SSSSSPPPLPTRRDH	12

These binders were tested against ScCyk3 in the same assay as above.
Method in brief: as §1

Binder	SPOT peptide array binding signal intensity
SSSSSPPPLPTRRDH	1

What follows are binders tested against ScFus1 in the same assay as above.
Method in brief: as §1

Binder	SPOT peptide array binding signal intensity
SSSSSPPPLPTRRDH	20

What follows are binders tested against ScHof1 in the same assay as above.
Method in brief: as §1

Binder	SPOT peptide array binding signal intensity
SSSSSPPPLPTRRDH	9.75

These binders were tested against ScHse1 in the same assay as above.
Method in brief: as §1

Binder	SPOT peptide array binding signal intensity
SSSSSPPPLPTRRDH	15

The binders below were run against ScLsb1 in the same assay as above.
Method in brief: as §1

Binder	SPOT peptide array binding signal intensity
SSSSSPPPLPTRRDH	1340

These binders were tested against ScLsb2 in the same assay as above.
Method in brief: as §1

Binder	SPOT peptide array binding signal intensity
SSSSSPPPLPTRRDH	349

Each binder was assayed against ScLsb3 in the same assay as above.
Method in brief: as §1

Binder	SPOT peptide array binding signal intensity
SSSSSPPPLPTRRDH	5910

Each binder was assayed against ScLsb4 in the same assay as above.
Method in brief: as §1

Binder	SPOT peptide array binding signal intensity
SSSSSPPPLPTRRDH	7200

The binders below were run against ScMyo3 in the same assay as above.
Method in brief: as §1

Binder	SPOT peptide array binding signal intensity
SSSSSPPPLPTRRDH	460

The binders below were run against ScMyo5 in the same assay as above.
Method in brief: as §1

Binder	SPOT peptide array binding signal intensity
SSSSSPPPLPTRRDH	166

These binders were tested against ScNbp2 in the same assay as above.
Method in brief: as §1

Binder	SPOT peptide array binding signal intensity
SSSSSPPPLPTRRDH	≤ 0

Each binder was assayed against ScPex13 in the same assay as above.
Method in brief: as §1

Binder	SPOT peptide array binding signal intensity
SSSSSPPPLPTRRDH	1560

The binders below were run against ScRvs167 in the same assay as above.
Method in brief: as §1

Binder	SPOT peptide array binding signal intensity
SSSSSPPPLPTRRDH	2180

Each binder was assayed against ScSho1 in the same assay as above.
Method in brief: as §1

Binder	SPOT peptide array binding signal intensity
SSSSSPPPLPTRRDH	26.5

These binders were tested against ScSla1-D1-D2 in the same assay as above.
Method in brief: as §1

Binder	SPOT peptide array binding signal intensity
SSSSSPPPLPTRRDH	51

Each binder was assayed against ScSla1-D3 in the same assay as above.
Method in brief: as §1

Binder	SPOT peptide array binding signal intensity
SSSSSPPPLPTRRDH	10

What follows are binders tested against SpAbp1-D1 in the same assay as above.
Method in brief: as §1

Binder	SPOT peptide array binding signal intensity
SSSSSPPPLPTRRDH	22.5

The binders below were run against SpBbc1 in the same assay as above.
Method in brief: as §1

Binder	SPOT peptide array binding signal intensity
SSSSSPPPLPTRRDH	13

Each binder was assayed against SpBzz1-D1 in the same assay as above.
Method in brief: as §1

Binder	SPOT peptide array binding signal intensity
SSSSSPPPLPTRRDH	406

These binders were tested against SpBzz1-D2 in the same assay as above.
Method in brief: as §1

Binder	SPOT peptide array binding signal intensity
SSSSSPPPLPTRRDH	9.75

What follows are binders tested against SpCyk3 in the same assay as above.
Method in brief: as §1

Binder	SPOT peptide array binding signal intensity
SSSSSPPPLPTRRDH	2

The binders below were run against SpHof1 in the same assay as above.
Method in brief: as §1

Binder	SPOT peptide array binding signal intensity
SSSSSPPPLPTRRDH	8.75

These binders were tested against SpHof1-2 in the same assay as above.
Method in brief: as §1

Binder	SPOT peptide array binding signal intensity
SSSSSPPPLPTRRDH	54.5

What follows are binders tested against SpHof1-3 in the same assay as above.
Method in brief: as §1

Binder	SPOT peptide array binding signal intensity
SSSSSPPPLPTRRDH	8.75

These binders were tested against SpHse1 in the same assay as above.
Method in brief: as §1

Binder	SPOT peptide array binding signal intensity
SSSSSPPPLPTRRDH	35

Each binder was assayed against SpLsb1 in the same assay as above.
Method in brief: as §1

Binder	SPOT peptide array binding signal intensity
SSSSSPPPLPTRRDH	1530

Each binder was assayed against SpLsb4 in the same assay as above.
Method in brief: as §1

Binder	SPOT peptide array binding signal intensity
SSSSSPPPLPTRRDH	6770

These binders were tested against SpMyo1 in the same assay as above.
Method in brief: as §1

Binder	SPOT peptide array binding signal intensity
SSSSSPPPLPTRRDH	308

What follows are binders tested against SpNbp2 in the same assay as above.
Method in brief: as §1

Binder	SPOT peptide array binding signal intensity
SSSSSPPPLPTRRDH	6

Each binder was assayed against SpPex13 in the same assay as above.
Method in brief: as §1

Binder	SPOT peptide array binding signal intensity
SSSSSPPPLPTRRDH	6.5

What follows are binders tested against SpRvs167 in the same assay as above.
Method in brief: as §1

Binder	SPOT peptide array binding signal intensity
SSSSSPPPLPTRRDH	2880

Each binder was assayed against SpSla1-D1-D2 in the same assay as above.
Method in brief: as §1

Binder	SPOT peptide array binding signal intensity
SSSSSPPPLPTRRDH	11

What follows are binders tested against SpSla1-D3 in the same assay as above.
Method in brief: as §1

Binder	SPOT peptide array binding signal intensity
SSSSSPPPLPTRRDH	9.5

— the supplement of paper PMC4466140
